40 sequences from the supplement of paper PMC6555819 can be followed below.

The test system of one assay is PPARa:RXRa (NR concentration 270 nM, RXRa partner concentration 90 nM). The experiment in a line: PBM binding z-score (relative to random genomic background probes); higher = stronger binding; sequences stand for … in GC…GCGATTGACAGCGTAGAATGAAGG
An outline of the steps:
(§1)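 For binding z-scores, the reference was random background probes on custom Agilent 4×180K protein-binding microarrays. These arrays were incubated 1 h with ligand-free nuclear receptor dimers in PBS pH 7.4, 2% milk, 0.02% Triton X-100, 1 mM DTT, 0.2 mg/mL BSA and 0.4 mg/ml salmon testes DNA. Fluorescence was scanned after antibody detection of each partner (one per run) and regression-normalized.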
On to GCTAGCAGGCCATTTGAGTCACTCAATGACGGGC, for which the PBM binding z-score was -0.463.

Turning to TAGCCTAGGTCATTCAGGGGCCAGTATAGAAAGC, the PBM binding z-score is 3.78.

Sequence ATCTCTAGTTAAAGTTCAGTGAAAGATCGATAGA yielded a PBM binding z-score of 1.78.

The sequence ATATGTAGGTTAGCTGGGTTCATTCAGACTAGGC came in with a PBM binding z-score of 3.76.

TCTATTAGTTCATTAGGGCAACCGAAACAGCGGA yielded a PBM binding z-score of 2.47.

Sequence CCTGCTAGGTCATGGTCCGCTAATCTACAGTATG registered a PBM binding z-score of 3.46.

Consider TGTAGCAGGCCAGAGGGTCACTCAAGAGGTACGG, for which the PBM binding z-score came out at 2.15.

Take CGAACTAGGTCAGAACAAGACAGTGAAGGATGAT: the PBM binding z-score was 3.32.

ATCTCTAGGTAACAAGTTGAGTGAAAGAGAGGAC: the PBM binding z-score stood at 0.677.

AGTCAAAGCTCAGGACGAGGTAACGTAAAGCACG displayed a PBM binding z-score of -0.301.

In turn, ACTAGTTGGTCAGCTGAGGTCAGACACAATTCGG came in with a PBM binding z-score of 2.42.

CCTTACGGGTCACGCGGTTATAGCACGACGAGCG: the PBM binding z-score is 5.65.

Regarding TCTTGTAGAGCAAGCAGGTTAAGAAAGCCTGAGT, the PBM binding z-score was found to be 0.415.

Regarding ATACCAAGGGGATCGTGAGGTCGTTGATACTAAC, the PBM binding z-score amounted to 0.97.

AGTCAAAGTTCAGGTCGAGGTAACGTAAAGCACG yielded a PBM binding z-score of 3.6.

With CCAGACAGGTGAGAAGGTAACCCAGCCTCGATTA, the PBM binding z-score was determined as 0.739.

Sequence CCTAGCAGGCCAATCTGGGTCACTCAAGGCTTGA had a PBM binding z-score of 3.1.

In the case of TCATATAGGTACAGGTGAAAGTCGAACGATATGA, the PBM binding z-score is 1.62.

CAAACTAGGTCAAGGACAAAGTCGGTTTGTGCCA: the PBM binding z-score is 4.59.

TCAAATAGGTAATACAGGTGAAAGTCGGCATCTA returned a PBM binding z-score of 2.04.

For the sequence GCTTGTAGATCGAGGTTAAGAAAGACTAAGCTAA, the PBM binding z-score came out at 1.68.

In turn, ACTATTAGTTCAGACGAGGGCAACCGATAGGTTG returned a PBM binding z-score of 0.817.

Regarding AATATTAGTTGAGACGAGGGCAACCGATAGGTTG, the PBM binding z-score was determined as 0.507.

For the sequence GCATATAGGTAATACAAGGTGATAGTCCGATTGT, the PBM binding z-score is 0.93.

In turn, CCTACTGGTCCACGAAAGGTCATTGATTCAGTGA registered a PBM binding z-score of 4.38.

In turn, GCGAGTGGGGCATCAGCAGGTTACCATAACTTAA registered a PBM binding z-score of 1.15.

In turn, AGAATGAGGTTGTTAAGATCAGGGAATTGCGGTC displayed a PBM binding z-score of 0.298.

Regarding TCCAGCAGGCCAGAGGGTCACTCAAGAGGTACGG, the PBM binding z-score was 2.23.

As to GCTTGTAGATAAAGGTTAAGAAAGACTAAGCTAA, the PBM binding z-score is 2.29.

On to CAGCCTAGGTCTGGGCCAGTATAGGAGGAACGTT, for which the PBM binding z-score is -0.798.

On to CCTAGTTGGTCGAGGTCACACACGCTATAGGTAC, for which the PBM binding z-score is 4.31.

Take ACTCGGAGCACAAAGGTCAGAGCTACGCCAGTGA: the PBM binding z-score is 4.38.

With TCATATAGGTAAAAGGTGAAAGTCGGTGTGGTAA, the PBM binding z-score was 5.57.

For the sequence CCTCGGAGGCCAGAAGGTCAGAGCTGTCCGCTTT, the PBM binding z-score was found to be 1.97.

On to TATACAGGGTCAAAGGCCCGAGTACGAATGTCGA, for which the PBM binding z-score was determined as 5.84.

As to CGTCCAAGGTCAATGCTCGGTCAGTGAAAGCATT, the PBM binding z-score amounted to 5.

TCTATTACTTGAAGGGCAACCGACGAGTCCGTTT: the PBM binding z-score was found to be 1.48.

In turn, CCGAGTAGTTTATGGGGCATTCAGGCAACGGTGA displayed a PBM binding z-score of 0.806.

In turn, TCGAGTAGATTAGTCGGGGCATTCAGCCAACATA displayed a PBM binding z-score of -0.142.

In the case of CGTCCAAGATCAGCAGGTCAGTGAAAGCGACGTG, the PBM binding z-score is 0.671.

For the next assay, the system named is PPARg:RXRa (NR concentration 180 nM, RXRa partner concentration 90 nM). The description is as above. The essentials:
as §1
Take GCTAGCAGGCCATTTGAGTCACTCAATGACGGGC: the PBM binding z-score turned out to be 0.311.

The sequence TAGCCTAGGTCATTCAGGGGCCAGTATAGAAAGC came in with a PBM binding z-score of 1.97.

With ATCTCTAGTTAAAGTTCAGTGAAAGATCGATAGA, the PBM binding z-score was 1.74.

ATATGTAGGTTAGCTGGGTTCATTCAGACTAGGC showed a PBM binding z-score of 4.18.

Regarding TCTATTAGTTCATTAGGGCAACCGAAACAGCGGA, the PBM binding z-score was 1.21.

Turning to CCTGCTAGGTCATGGTCCGCTAATCTACAGTATG, the PBM binding z-score turned out to be 2.34.

For TGTAGCAGGCCAGAGGGTCACTCAAGAGGTACGG, the PBM binding z-score came out at 1.51.

The sequence CGAACTAGGTCAGAACAAGACAGTGAAGGATGAT registered a PBM binding z-score of 5.7.

The sequence ATCTCTAGGTAACAAGTTGAGTGAAAGAGAGGAC returned a PBM binding z-score of 1.25.

On to AGTCAAAGCTCAGGACGAGGTAACGTAAAGCACG, for which the PBM binding z-score was determined as 0.722.

The sequence ACTAGTTGGTCAGCTGAGGTCAGACACAATTCGG came in with a PBM binding z-score of 0.879.

In the case of CCTTACGGGTCACGCGGTTATAGCACGACGAGCG, the PBM binding z-score was found to be 6.07.

TCTTGTAGAGCAAGCAGGTTAAGAAAGCCTGAGT returned a PBM binding z-score of -0.461.

The sequence ATACCAAGGGGATCGTGAGGTCGTTGATACTAAC registered a PBM binding z-score of 0.267.

In turn, AGTCAAAGTTCAGGTCGAGGTAACGTAAAGCACG gave a PBM binding z-score of 4.74.

The sequence CCAGACAGGTGAGAAGGTAACCCAGCCTCGATTA registered a PBM binding z-score of 0.689.

CCTAGCAGGCCAATCTGGGTCACTCAAGGCTTGA had a PBM binding z-score of 1.69.

In turn, TCATATAGGTACAGGTGAAAGTCGAACGATATGA came in with a PBM binding z-score of 1.23.

The sequence CAAACTAGGTCAAGGACAAAGTCGGTTTGTGCCA registered a PBM binding z-score of 7.75.

TCAAATAGGTAATACAGGTGAAAGTCGGCATCTA returned a PBM binding z-score of 1.14.

Regarding GCTTGTAGATCGAGGTTAAGAAAGACTAAGCTAA, the PBM binding z-score was -0.0308.

ACTATTAGTTCAGACGAGGGCAACCGATAGGTTG had a PBM binding z-score of 0.621.

As to AATATTAGTTGAGACGAGGGCAACCGATAGGTTG, the PBM binding z-score amounted to 0.897.

As to GCATATAGGTAATACAAGGTGATAGTCCGATTGT, the PBM binding z-score was found to be 1.32.

Take CCTACTGGTCCACGAAAGGTCATTGATTCAGTGA: the PBM binding z-score worked out at 1.3.

For GCGAGTGGGGCATCAGCAGGTTACCATAACTTAA, the PBM binding z-score was 0.528.

Turning to AGAATGAGGTTGTTAAGATCAGGGAATTGCGGTC, the PBM binding z-score was found to be 0.171.

On to TCCAGCAGGCCAGAGGGTCACTCAAGAGGTACGG, for which the PBM binding z-score stood at 0.983.

Sequence GCTTGTAGATAAAGGTTAAGAAAGACTAAGCTAA had a PBM binding z-score of 1.41.

Consider CAGCCTAGGTCTGGGCCAGTATAGGAGGAACGTT, for which the PBM binding z-score is -0.286.

Regarding CCTAGTTGGTCGAGGTCACACACGCTATAGGTAC, the PBM binding z-score was found to be 2.86.

ACTCGGAGCACAAAGGTCAGAGCTACGCCAGTGA gave a PBM binding z-score of 5.58.

As for TCATATAGGTAAAAGGTGAAAGTCGGTGTGGTAA, the PBM binding z-score came out at 9.43.

Regarding CCTCGGAGGCCAGAAGGTCAGAGCTGTCCGCTTT, the PBM binding z-score is -0.665.

Turning to TATACAGGGTCAAAGGCCCGAGTACGAATGTCGA, the PBM binding z-score was 6.14.

CGTCCAAGGTCAATGCTCGGTCAGTGAAAGCATT: the PBM binding z-score was 3.34.

The sequence TCTATTACTTGAAGGGCAACCGACGAGTCCGTTT showed a PBM binding z-score of 0.388.

Consider CCGAGTAGTTTATGGGGCATTCAGGCAACGGTGA, for which the PBM binding z-score was determined as 0.147.

In the case of TCGAGTAGATTAGTCGGGGCATTCAGCCAACATA, the PBM binding z-score was -0.45.

CGTCCAAGATCAGCAGGTCAGTGAAAGCGACGTG had a PBM binding z-score of 0.0765.
